# Measurements reported in ChEMBL document CHEMBL2218924, “A broad activity screen in support of a chemogenomic map for kinase signalling research and drug discovery” (Biochem J, 2013).
# Assays:
# [1] = biological target: Tyrosine-protein kinase HCK (Homo sapiens) (UniProt P08631); settings: at 1 µM
# [2] = biological target: Tyrosine-protein kinase HCK (Homo sapiens) (UniProt P08631); settings: at 10 µM
# [3] = biological target: Tyrosine-protein kinase HCK (Homo sapiens) (UniProt P08631); settings: at 1 µM; remark: listed apart in the source
# [4] = biological target: Tyrosine-protein kinase HCK (Homo sapiens) (UniProt P08631); settings: at 10 µM; remark: listed apart in the source
# [5] = biological target: Insulin-like growth factor 1 receptor (Homo sapiens) (UniProt P08069); settings: at 10 µM
# [6] = biological target: Protein kinase C eta type (Homo sapiens) (UniProt P24723); settings: at 10 µM
# [7] = biological target: Protein kinase C theta type (Homo sapiens) (UniProt Q04759); settings: at 1 µM
# [8] = biological target: Protein kinase C theta type (Homo sapiens) (UniProt Q04759); settings: at 10 µM
# [9] = biological target: T1, Protein kinase C iota type (Homo sapiens) (UniProt P41743); settings: at 1 µM
# T1 sequence (whole entry): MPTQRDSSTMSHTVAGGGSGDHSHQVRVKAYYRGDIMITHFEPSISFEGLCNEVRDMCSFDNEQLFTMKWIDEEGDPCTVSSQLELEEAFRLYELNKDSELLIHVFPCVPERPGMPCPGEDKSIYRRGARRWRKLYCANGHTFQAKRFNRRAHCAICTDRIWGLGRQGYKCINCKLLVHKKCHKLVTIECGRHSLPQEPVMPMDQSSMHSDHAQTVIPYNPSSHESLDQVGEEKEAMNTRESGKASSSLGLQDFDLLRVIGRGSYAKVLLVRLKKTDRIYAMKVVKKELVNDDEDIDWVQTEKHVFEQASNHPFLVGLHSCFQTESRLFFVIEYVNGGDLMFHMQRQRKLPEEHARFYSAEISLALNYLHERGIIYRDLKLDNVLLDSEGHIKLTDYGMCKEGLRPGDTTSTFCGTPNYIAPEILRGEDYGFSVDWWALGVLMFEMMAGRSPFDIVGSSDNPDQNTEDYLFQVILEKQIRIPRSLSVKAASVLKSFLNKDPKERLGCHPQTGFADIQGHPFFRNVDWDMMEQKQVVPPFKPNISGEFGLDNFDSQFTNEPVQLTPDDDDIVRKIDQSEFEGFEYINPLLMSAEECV
# [10] = biological target: T1, Protein kinase C iota type (Homo sapiens); settings: at 10 µM
# [11] = biological target: T2, Serine/threonine-protein kinase D1 (Homo sapiens) (UniProt Q15139); settings: at 1 µM
# T2 sequence (whole entry): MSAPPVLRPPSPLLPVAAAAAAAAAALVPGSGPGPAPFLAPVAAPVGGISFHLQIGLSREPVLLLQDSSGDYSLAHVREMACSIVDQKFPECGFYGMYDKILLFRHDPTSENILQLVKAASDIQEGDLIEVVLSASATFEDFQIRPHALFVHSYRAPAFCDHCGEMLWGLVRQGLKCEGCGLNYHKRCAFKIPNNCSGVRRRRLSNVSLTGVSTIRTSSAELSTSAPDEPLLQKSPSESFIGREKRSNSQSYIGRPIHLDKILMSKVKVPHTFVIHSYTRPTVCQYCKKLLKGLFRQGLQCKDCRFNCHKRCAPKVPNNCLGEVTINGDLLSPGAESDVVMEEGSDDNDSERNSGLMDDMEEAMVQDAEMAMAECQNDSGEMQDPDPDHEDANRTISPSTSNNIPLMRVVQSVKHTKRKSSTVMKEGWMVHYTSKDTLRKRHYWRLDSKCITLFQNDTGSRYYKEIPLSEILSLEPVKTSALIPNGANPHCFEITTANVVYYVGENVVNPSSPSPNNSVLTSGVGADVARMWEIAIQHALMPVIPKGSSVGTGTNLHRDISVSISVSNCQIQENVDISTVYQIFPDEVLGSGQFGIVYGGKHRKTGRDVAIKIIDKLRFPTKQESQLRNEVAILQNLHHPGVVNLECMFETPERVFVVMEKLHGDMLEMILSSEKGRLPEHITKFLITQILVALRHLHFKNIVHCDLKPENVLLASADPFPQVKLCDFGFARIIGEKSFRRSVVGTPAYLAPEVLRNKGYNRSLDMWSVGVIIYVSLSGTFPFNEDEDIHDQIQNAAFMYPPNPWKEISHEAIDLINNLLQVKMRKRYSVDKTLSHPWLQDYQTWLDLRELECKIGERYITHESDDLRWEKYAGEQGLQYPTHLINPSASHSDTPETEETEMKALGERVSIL
# [12] = biological target: T2, Serine/threonine-protein kinase D1 (Homo sapiens); settings: at 10 µM
# [13] = biological target: T3, Serine/threonine-protein kinase D2 (Homo sapiens) (UniProt Q9BZL6); settings: at 1 µM
# T3 sequence (whole entry): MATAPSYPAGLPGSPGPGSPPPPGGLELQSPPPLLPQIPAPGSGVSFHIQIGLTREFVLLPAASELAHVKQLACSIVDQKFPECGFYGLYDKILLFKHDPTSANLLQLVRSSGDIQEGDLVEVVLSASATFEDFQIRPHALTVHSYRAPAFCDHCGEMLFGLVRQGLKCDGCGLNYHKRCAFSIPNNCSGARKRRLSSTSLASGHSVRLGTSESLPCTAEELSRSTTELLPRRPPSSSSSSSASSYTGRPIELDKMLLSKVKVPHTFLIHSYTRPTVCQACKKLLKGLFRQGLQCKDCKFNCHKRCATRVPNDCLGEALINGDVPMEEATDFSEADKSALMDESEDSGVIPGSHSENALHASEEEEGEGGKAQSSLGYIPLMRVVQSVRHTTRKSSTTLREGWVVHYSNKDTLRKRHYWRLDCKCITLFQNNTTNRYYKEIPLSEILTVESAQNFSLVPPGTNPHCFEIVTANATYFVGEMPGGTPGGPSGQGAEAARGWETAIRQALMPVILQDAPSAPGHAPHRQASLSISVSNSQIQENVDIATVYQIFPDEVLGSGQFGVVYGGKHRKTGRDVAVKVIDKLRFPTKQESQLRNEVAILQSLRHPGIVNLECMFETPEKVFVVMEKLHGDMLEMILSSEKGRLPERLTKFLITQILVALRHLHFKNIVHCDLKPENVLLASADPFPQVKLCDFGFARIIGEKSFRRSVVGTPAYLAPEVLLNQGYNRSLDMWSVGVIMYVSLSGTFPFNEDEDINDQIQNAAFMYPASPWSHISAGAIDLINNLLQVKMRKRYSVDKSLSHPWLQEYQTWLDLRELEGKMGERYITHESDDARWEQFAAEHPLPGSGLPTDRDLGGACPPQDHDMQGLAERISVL
# [14] = biological target: T3, Serine/threonine-protein kinase D2 (Homo sapiens); settings: at 10 µM
# [15] = biological target: T4, Serine/threonine-protein kinase haspin (Homo sapiens) (UniProt Q8TF76); settings: at 1 µM
# T4 sequence (whole entry): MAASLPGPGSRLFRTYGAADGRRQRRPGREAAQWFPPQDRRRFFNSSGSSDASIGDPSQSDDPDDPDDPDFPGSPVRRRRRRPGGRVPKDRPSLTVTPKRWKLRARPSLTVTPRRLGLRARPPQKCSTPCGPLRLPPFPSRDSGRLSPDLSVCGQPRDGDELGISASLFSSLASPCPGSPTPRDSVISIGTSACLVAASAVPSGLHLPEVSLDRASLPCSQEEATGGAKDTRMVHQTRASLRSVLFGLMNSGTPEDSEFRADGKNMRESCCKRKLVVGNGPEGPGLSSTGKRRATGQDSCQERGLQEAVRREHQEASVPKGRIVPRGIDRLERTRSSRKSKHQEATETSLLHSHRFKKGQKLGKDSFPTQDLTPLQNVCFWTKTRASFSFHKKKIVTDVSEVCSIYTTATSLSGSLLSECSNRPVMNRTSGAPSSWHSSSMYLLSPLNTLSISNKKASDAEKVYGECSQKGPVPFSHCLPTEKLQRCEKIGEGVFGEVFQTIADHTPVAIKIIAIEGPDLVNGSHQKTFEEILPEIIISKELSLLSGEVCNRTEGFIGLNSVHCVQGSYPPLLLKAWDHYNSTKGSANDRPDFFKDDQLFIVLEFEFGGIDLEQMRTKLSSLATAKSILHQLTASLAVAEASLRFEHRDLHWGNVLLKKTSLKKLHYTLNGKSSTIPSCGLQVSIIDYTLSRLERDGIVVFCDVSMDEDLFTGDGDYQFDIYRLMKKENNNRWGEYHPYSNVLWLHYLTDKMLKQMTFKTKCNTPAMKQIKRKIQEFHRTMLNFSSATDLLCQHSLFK
# [16] = biological target: T4, Serine/threonine-protein kinase haspin (Homo sapiens); settings: at 10 µM
# [17] = biological target: T5, Protein kinase C zeta type (Homo sapiens) (UniProt Q05513); settings: at 10 µM
# T5 sequence (whole entry): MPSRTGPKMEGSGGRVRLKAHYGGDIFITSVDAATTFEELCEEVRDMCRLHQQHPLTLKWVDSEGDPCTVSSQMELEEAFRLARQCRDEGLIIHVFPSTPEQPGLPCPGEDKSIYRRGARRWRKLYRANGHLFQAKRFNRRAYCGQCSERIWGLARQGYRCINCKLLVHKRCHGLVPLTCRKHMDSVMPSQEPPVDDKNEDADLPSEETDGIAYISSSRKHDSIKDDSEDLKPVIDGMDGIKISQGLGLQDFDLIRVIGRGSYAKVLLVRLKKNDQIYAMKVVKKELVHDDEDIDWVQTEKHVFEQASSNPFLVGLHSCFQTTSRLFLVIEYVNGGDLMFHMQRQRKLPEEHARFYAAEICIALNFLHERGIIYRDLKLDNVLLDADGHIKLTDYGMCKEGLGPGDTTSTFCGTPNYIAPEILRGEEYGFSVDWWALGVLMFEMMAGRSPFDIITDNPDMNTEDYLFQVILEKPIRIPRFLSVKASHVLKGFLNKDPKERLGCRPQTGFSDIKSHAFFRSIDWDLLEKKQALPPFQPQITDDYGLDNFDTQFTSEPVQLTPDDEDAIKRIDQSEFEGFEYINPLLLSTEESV
# [18] = biological target: Insulin-like growth factor 1 receptor (Homo sapiens) (UniProt P08069); settings: at 1 µM
# [19] = biological target: Protein kinase C eta type (Homo sapiens) (UniProt P24723); settings: at 1 µM
# Sequence of Protein kinase C eta type (Homo sapiens) (P24723 whole entry): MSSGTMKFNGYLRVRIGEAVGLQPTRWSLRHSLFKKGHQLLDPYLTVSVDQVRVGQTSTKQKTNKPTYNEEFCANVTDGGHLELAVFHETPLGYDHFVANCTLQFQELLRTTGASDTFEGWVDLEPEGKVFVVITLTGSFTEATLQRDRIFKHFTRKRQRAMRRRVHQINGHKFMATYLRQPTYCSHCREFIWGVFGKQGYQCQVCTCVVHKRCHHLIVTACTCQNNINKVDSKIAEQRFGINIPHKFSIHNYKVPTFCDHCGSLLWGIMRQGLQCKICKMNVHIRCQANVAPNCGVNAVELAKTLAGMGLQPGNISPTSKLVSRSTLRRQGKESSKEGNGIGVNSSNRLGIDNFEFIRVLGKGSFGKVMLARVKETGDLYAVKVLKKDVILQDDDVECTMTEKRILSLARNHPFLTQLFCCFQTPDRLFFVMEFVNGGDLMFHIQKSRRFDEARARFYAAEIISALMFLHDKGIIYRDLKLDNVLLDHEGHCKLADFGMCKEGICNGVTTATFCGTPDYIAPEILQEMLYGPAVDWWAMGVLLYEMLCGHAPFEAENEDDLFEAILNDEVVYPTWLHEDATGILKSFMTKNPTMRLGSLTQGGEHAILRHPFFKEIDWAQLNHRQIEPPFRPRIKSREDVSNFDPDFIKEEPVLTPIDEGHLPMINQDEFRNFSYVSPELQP
# Sequence of Protein kinase C theta type (Homo sapiens) (Q04759 whole entry, looked up): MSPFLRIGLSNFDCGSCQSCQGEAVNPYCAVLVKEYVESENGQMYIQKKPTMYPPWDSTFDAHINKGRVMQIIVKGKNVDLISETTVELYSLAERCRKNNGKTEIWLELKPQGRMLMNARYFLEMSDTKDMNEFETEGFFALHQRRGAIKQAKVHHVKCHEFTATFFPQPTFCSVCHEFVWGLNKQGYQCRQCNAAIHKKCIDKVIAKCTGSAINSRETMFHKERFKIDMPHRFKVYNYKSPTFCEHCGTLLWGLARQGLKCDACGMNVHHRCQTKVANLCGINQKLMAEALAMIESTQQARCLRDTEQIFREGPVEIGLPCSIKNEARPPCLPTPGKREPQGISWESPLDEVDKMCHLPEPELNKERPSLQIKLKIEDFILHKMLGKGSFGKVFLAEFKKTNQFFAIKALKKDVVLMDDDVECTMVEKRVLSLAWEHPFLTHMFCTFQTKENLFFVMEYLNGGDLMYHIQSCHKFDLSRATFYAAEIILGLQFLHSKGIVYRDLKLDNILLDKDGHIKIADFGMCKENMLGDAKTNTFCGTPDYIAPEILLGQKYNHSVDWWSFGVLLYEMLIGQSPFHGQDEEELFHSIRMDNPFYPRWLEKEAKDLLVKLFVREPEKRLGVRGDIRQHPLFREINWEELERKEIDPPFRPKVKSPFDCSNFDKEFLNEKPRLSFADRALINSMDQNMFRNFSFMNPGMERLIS
# Sequence of Tyrosine-protein kinase HCK (Homo sapiens) (P08631 2-526 limits assumed): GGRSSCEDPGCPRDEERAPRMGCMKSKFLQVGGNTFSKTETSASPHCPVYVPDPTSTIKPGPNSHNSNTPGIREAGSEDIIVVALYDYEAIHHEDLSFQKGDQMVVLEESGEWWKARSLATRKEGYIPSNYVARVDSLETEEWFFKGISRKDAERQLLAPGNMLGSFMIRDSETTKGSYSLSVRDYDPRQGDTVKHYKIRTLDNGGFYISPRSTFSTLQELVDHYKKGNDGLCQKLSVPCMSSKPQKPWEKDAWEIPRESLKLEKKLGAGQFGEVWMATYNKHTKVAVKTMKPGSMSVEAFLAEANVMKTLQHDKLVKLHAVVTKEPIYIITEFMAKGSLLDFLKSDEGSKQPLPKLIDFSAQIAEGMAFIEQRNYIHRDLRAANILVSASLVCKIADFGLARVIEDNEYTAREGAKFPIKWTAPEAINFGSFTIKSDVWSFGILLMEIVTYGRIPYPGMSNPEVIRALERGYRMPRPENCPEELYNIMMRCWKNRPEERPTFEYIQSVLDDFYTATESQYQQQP
# Sequence of Insulin-like growth factor 1 receptor (Homo sapiens) (P08069 31-736 limits assumed): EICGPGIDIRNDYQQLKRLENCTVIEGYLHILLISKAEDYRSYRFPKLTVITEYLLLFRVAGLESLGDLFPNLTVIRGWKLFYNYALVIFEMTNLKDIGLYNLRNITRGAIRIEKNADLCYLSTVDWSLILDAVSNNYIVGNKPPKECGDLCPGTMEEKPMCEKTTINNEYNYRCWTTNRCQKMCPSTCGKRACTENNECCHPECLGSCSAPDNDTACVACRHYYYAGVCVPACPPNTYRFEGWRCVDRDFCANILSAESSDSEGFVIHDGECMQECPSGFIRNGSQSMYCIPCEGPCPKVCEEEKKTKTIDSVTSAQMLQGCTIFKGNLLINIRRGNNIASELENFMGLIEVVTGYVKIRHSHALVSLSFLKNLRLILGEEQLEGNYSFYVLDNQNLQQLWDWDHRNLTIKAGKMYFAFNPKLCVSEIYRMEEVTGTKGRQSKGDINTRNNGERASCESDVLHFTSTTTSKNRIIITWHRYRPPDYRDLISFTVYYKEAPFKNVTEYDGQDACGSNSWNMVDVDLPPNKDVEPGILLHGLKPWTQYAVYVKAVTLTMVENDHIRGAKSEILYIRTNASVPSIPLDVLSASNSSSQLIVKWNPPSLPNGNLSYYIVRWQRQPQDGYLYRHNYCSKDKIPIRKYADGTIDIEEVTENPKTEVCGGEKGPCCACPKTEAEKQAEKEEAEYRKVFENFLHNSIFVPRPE
# Sequence of Insulin-like growth factor 1 receptor (Homo sapiens) (P08069 741-1367 limits assumed): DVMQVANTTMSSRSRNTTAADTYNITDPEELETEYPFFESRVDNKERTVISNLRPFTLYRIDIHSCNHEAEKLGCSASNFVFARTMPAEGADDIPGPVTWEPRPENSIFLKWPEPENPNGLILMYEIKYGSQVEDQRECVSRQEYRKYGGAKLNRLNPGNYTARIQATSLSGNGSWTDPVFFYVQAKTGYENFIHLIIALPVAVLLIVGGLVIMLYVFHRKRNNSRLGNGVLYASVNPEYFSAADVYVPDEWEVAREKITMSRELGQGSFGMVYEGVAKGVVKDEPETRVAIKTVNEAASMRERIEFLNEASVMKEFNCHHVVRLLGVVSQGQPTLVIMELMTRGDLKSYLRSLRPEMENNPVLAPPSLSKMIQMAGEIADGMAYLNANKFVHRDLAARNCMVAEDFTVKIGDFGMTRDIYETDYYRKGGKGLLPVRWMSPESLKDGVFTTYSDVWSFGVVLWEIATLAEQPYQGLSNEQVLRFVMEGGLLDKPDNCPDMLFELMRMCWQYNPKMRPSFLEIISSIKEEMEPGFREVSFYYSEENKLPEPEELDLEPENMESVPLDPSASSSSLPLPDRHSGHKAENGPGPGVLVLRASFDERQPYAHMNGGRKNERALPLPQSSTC
smiles,measurement,setting,value
Nc1nc(Nc2ccc(S(N)(=O)=O)cc2)nn1C(=O)c1c(F)cccc1F,residual activity,[1],71%
same,residual activity,[2],25%
same,residual activity,[3],75%
same,residual activity,[4],21%
same,residual activity,[5],105%
same,residual activity,[6],64%
same,residual activity,[7],30%
same,residual activity,[8],20%
same,residual activity,[9],109% (inactive)
same,residual activity,[10],100%
same,residual activity,[11],75%
same,residual activity,[12],19%
same,residual activity,[13],113%
same,residual activity,[14],78%
NC(=O)c1cccc(-c2cc(Nc3ccc(OC(F)(F)F)cc3)ncn2)c1,residual activity,[15],84%
same,residual activity,[16],65%
same,residual activity,[6],91%
same,residual activity,[9],92% (inactive)
same,residual activity,[10],69%
same,residual activity,[14],91%
COc1ccc(CNC(=O)Nc2ncc([N+](=O)[O-])s2)cc1,residual activity,[1],13%
same,residual activity,[2],12%
same,residual activity,[3],52%
same,residual activity,[4],54%
same,residual activity,[5],123%
same,residual activity,[17],105%
same,residual activity,[9],110% (inactive)
same,residual activity,[10],110%
O=c1c(-c2ccc(F)cc2)c(-c2ccncc2)[nH]n1-c1ccc(Cl)cc1,residual activity,[16],75%
same,residual activity,[2],61%
same,residual activity,[4],81%
same,residual activity,[5],73%
same,residual activity,[6],72%
same,residual activity,[8],71%
same,residual activity,[10],100%
same,residual activity,[11],99%
same,residual activity,[12],37%
same,residual activity,[14],73%
Fc1ccc(-c2nc3n(c2-c2ccncc2)CCS3)cc1,residual activity,[16],96%
same,residual activity,[1],95%
same,residual activity,[2],94%
same,residual activity,[12],48%
same,residual activity,[14],89%
O=C(Nc1ccc(Cl)cc1)c1ccccc1NCc1ccncc1,residual activity,[1],80%
same,residual activity,[2],38%
same,residual activity,[18],125%
CCOc1nc(NC(=O)Cc2cc(OC)ccc2OC)cc(N)c1C#N,residual activity,[1],78%
same,residual activity,[2],71%
same,residual activity,[5],130%
same,residual activity,[12],54%
NC(=O)c1ccc(-c2nc(-c3ccc4c(c3)OCCO4)c(-c3ccccn3)[nH]2)cc1,residual activity,[15],95%
same,residual activity,[16],82%
same,residual activity,[1],68%
same,residual activity,[2],66%
same,residual activity,[5],137%
same,residual activity,[19],94%
same,residual activity,[6],88%
same,residual activity,[11],87%
same,residual activity,[12],62%
same,residual activity,[13],98%
same,residual activity,[14],87%
N#C/C(=C\c1ccc(O)c(O)c1)C(=O)NCc1ccccc1,residual activity,[16],48%
same,residual activity,[1],78%
same,residual activity,[2],70%
same,residual activity,[3],102%
same,residual activity,[4],80%
same,residual activity,[18],144%
same,residual activity,[5],65%
same,residual activity,[6],82%
same,residual activity,[14],102%
CN([C@@H](Cc1ccc(OS(=O)(=O)c2cccc3cnccc23)cc1)C(=O)N1CCN(c2ccccc2)CC1)S(=O)(=O)c1cccc2cnccc12,residual activity,[16],57%
same,residual activity,[1],86%
same,residual activity,[2],61%
same,residual activity,[5],182%
same,residual activity,[19],116%
same,residual activity,[6],100%
same,residual activity,[11],113%
same,residual activity,[14],79%
O=C(Nc1nc2ccccc2n1CCN1CCOCC1)c1cccc([N+](=O)[O-])c1,residual activity,[2],77%
